Experimental data from PubChem BioAssay (NCATS).
Records with an inconclusive call do not appear. Entries that show only a call come without a potency. The source made the active and inactive calls. Unless noted, the call rests on the fitted dose curve; in most records, active means well fitted curve in the direction sought with a large enough effect; inconclusive means small, poorly fitted or top-dose-only effect, or another doubt; inactive means no such curve, though single readings can be large; an effect the other way counts as inactive or inconclusive.

What was measured:
[1] = target: Beta-2 adrenergic receptor (Homo sapiens) (UniProt P07550); test: qHTS validation assay of beta-arrestin-biased ligands of beta2-adrenergic receptor (AID 485366)
Outline: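 Values derive from curve-fitted %Activity of a luminescent beta-arrestin recruitment reporter; compounds tested up to 46 microM on Tango cells for 18 hr at 37 degrees C, 5% CO2.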

[2] = target: ATP-dependent 6-phosphofructokinase (Trypanosoma brucei brucei) (UniProt O15648); test: qHTS Validation Assay to Find Inhibitors of T. brucei phosphofructokinase (AID 485368)
Outline: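 Enzyme reaction in triethanolamine buffer pH 8.0 with 5 mM MgCl2, 0.01% Tween20 and 0.1% BSA; PFK 1.25 nM, F6P 0.5 mM, ATP 0.1 mM, 45 min RT. ADP quantified by ADP-Glo.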

[3] = Quantitative high throughput screen for delayed death inhibitors of the malarial parasite plastid, 96 hour incubation (AID 488745); further: nearly all actives have a fitted effect of over 70% in size; further: potency means the concentration at half of the fitted maximal effect
Outline: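 P. falciparum carrying an integrated firefly luciferase reporter, grown in erythrocytes (2% hematocrit, 0.1% parasitemia final) in RPMI 1640/0.5% Albumax, was exposed to compound for 96 h (two generations) at 37 C, 5% CO2. Luminescence decrease indicated growth inhibition.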

[4] = Quantitative high throughput screen for delayed death inhibitors of the malarial parasite plastid, 48 hour incubation (AID 488752); further: nearly all actives have a fitted effect of over 65% in size; further: potency means the concentration at half of the fitted maximal effect
Outline: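 Erythrocytes infected with P. falciparum carrying an integrated firefly luciferase reporter (2% hematocrit, 0.1% parasitemia final) were exposed to compounds in RPMI 1640/0.5% Albumax for 48 h at 37 C, 5% CO2. Growth inhibition was scored as reduced luminescence.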

[5] = target: Thioredoxin reductase 1, cytoplasmic (Rattus norvegicus) (UniProt O89049); test: qHTS Assay for Substrates of Mammalian Selenoprotein Thioredoxin Reductase 1 (TrxR1) (AID 488772);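 further: NADPH fluorescence in the first read after selenite addition and not the 8 min delta; series mostly up to about 57 µM; a drop in NADPH fluorescence below the no-compound background marks a TrxR1 substrate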
Outline: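 Quantitative HTS in Tris-HCl buffer at pH 7.5 with EDTA and Tween-20, using rat TrxR1, 400 uM NADPH and 400 uM selenite (final). A fall in initial NADPH fluorescence relative to background marked substrate behaviour.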

[6] = target: Thioredoxin reductase 1, cytoplasmic (Rattus norvegicus) (UniProt O89049); test: qHTS Assay for Inhibitors of Mammalian Selenoprotein Thioredoxin Reductase 1 (TrxR1) (AID 488773); conditions: Potency: inhibition; further: nearly all actives have a fitted effect of over 40% in size; further: potency means the concentration at half of the fitted maximal effect
Outline: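 Steps: enzyme (90 nM) plus NADPH (400 uM final), 5 min at ~22 deg C; compound added, 15 min; selenite (400 uM final) added; fluorescence followed for 8 min. Concentration-response curves derived from the normalized delta values.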

[7] = target: Flap endonuclease 1 (Homo sapiens) (UniProt P39748); test: qHTS Validation Assay for the Inhibitors of Human Flap endonuclease 1 (FEN1) (AID 488816)
Outline: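 FEN1, dispensed as a 10 nM reagent, was preincubated with pin-transferred compounds for 15 min at room temperature before substrate was added (50 nM final). Plates were read at 0 and 15 min, and a four-parameter Hill equation was fitted to the concentration-response data.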

[8] = target: M-phase phosphoprotein 8 (Homo sapiens) (UniProt Q99549); test: qHTS Validation Assay for Inhibitors for MPP8 Chromodomain Interactions with Methylated Histone Tails (AID 488949); further: nearly all actives have a fitted effect of over 55% in size; further: potency means the concentration at half of the fitted maximal effect
Outline: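 AlphaScreen proximity signal from streptavidin donor and Ni-chelate acceptor beads (10 ug/mL each) reported binding of MPP8 to trimethyl-K9 H3(1-18) peptide, both at 50 nM. The complex formed 30 min before a 30 min compound exposure at room temperature, in PBS pH 7.4.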

[9] = target: Methanococcus maripaludis chaperonin (MmCpn) (UniProt Q6LX38); test: High-Throughput Screening for Modulators of Cytosolic Chaperonin Activity: MmCpn Primary Screen (AID 488978);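 further: 50 nM MmCpn enzyme hydrolysing 30 µM ATP at 37 °C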
Outline: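 ATPase activity of 50 nM MmCpn was assayed with 30 uM ATP, 10 minutes at 37C, after a 5 min compound preincubation at room temperature. ADP production was read as HTRF emission at 590 and 665 nm.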

[10] = target: Transient receptor potential cation channel subfamily V member 1 (Homo sapiens) (UniProt Q8NER1); test: HTS Assay for Compounds that Act as Enhancers of the Vanilloid Receptor 1 (AID 488979)
Outline: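 TRPV1-expressing cells loaded with Fluo-8 calcium dye; compounds added and calcium influx read kinetically for 3 min (agonist phase), then capsaicin at EC20 added and read 2 min more for enhancement. Fluorescence ex 480/em 520 nm.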

[11] = target: Thyrotropin receptor (Homo sapiens) (UniProt P16473); test: qHTS Assay for Antagonists of the Thyroid Stimulating Hormone Receptor (AID 488980); further: series mostly up to about 58 µM
Outline: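 Inhibition of cAMP raised by EC80 TSH (4 nM final) was read by HTRF, with lysate cAMP competing against cAMP-d2 for cryptate antibody after 30 min at room temperature. The cells were transfected HEK293 held in phosphodiesterase inhibitor RO 20-1724 at 70 uM.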

[12] = target: D(1A) dopamine receptor (Homo sapiens) (UniProt P21728); test: HTS Assay for Allosteric Agonists of the Human D1 Dopamine Receptor: Primary Screen for Agonists (AID 488981)
Outline: (§1)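 Tetracycline-induced HEK293 T-REx cells force-coupled to calcium signalling were incubated overnight at 30 C and dye-loaded at room temperature. Calcium flux over 180 s after compound addition flagged agonists; a further 180 s read after EC20 dopamine flagged potentiators.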

[13] = target: D(1A) dopamine receptor (Homo sapiens) (UniProt P21728); test: HTS Assay for Allosteric Agonists of the Human D1 Dopamine Receptor: Primary Screen for Potentiators (AID 488982)
Outline: as §1

[14] = target: D(1A) dopamine receptor (Homo sapiens) (UniProt P21728); test: HTS Assay for Allosteric Agonists of the Human D1 Dopamine Receptor: Primary Screen for Antagonists (AID 488983);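 further: calcium flux response to an EC80 dopamine challenge measured with no-wash dye; nearly all actives have a fitted effect of over 65% in size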
Outline: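 Tetracycline-induced HEK293 T-REx cells expressing force-coupled D1 were plated overnight at 30 C, dye-loaded for calcium, and read kinetically. Compounds were pinned in, then an EC80 dopamine challenge followed after 180 s to reveal antagonism.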

[15] = Validation screen for small molecules that induce genotoxicity in human embryonic kidney (HEK293T) cells expressing luciferase-tagged ELG1 (AID 493106)
Outline: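 HEK293T cells expressing luciferase-tagged ELG1 were exposed to compound or DMSO vehicle for 16 hr at 37 °C, 5% CO2. Genotoxic stress raises ELG1 levels, so increased luciferase signal after ONE-Glo addition and 30 min at room temperature marks hits.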

[16] = target: Thyrotropin-releasing hormone receptor (Homo sapiens) (UniProt P34981); test: qHTS for Small Molecule Agonists and Allosteric Enhancers of Human TRH Receptor: Validation Screen for Agonists (AID 493127;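 active means calcium activation more than 3 SD above the typical response in the agonist read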;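 further: intracellular calcium rise by fluo-8 fluorescence before TRH EC20 addition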); conditions: TRH receptor agonist cell assay; at 2 µM; stronger effect = higher value
Outline: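 TRHR-expressing cells were plated overnight in serum-containing medium, then loaded with fluo-8 calcium dye at room temperature for 30 min–1.5 h. After a 10 s baseline, compound was pin-transferred and calcium fluorescence (ex 480/em 530) read kinetically for agonist response.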

[17] = Nrf2 qHTS screen for inhibitors: Validation (AID 493153; active means well fitted inhibition curve with a large enough effect in the main read-out, with a control signal flat, not every such curve was filed as active); conditions: Potency: luciferase luminescence; viability change: measured here: cytotoxicity max response
Outline: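 A549 cells carrying an ARE-driven firefly luciferase reporter, in 5% FBS OPTI-MEM, were treated with compounds in concentration-response for 18-24 h at 37°C. Viability was read by CellTiter-Fluor fluorescence, then Nrf2 activity by luciferase luminescence.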

[18] = qHTS for Inhibitors of Cell Surface uPA Generation: Validation Assay (AID 493164);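 further: RAW 264.7 macrophage cells exposed to compound for 18 h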
Outline: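 RAW 264.7, 4000 cells/well, o/n plating; cpd 7-pt 1:5 dilution 2.45 nM–38.3 uM final; 18 h, 37 C/5% CO2; ATP-Lite, 5 s luminescence exposure.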

[19] = target: Chromobox protein homolog 1 (Homo sapiens) (UniProt P83916); test: qHTS Validation Assay for Inhibitors of HP1-beta Chromodomain Interactions with Methylated Histone Tails (AID 488953); further: nearly all actives have a fitted effect of over 50% in size; further: potency means the concentration at half of the fitted maximal effect
Outline: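 HP1-beta (50 nM) was preincubated 30 min at room temperature with biotinylated H3(1-18)K9me3 peptide (50 nM) in PBS pH 7.4, 0.01% Tween-20, then with compounds 30 min. AlphaScreen signal was read after streptavidin donor/nickel chelate acceptor beads (10 ug/mL final).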

[20] = target: ATP-dependent 6-phosphofructokinase (Trypanosoma brucei brucei) (UniProt O15648); test: qHTS Assay to Find Inhibitors of T. brucei phosphofructokinase: hit validation (AID 492961);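 further: luminescence reports ADP formed as PFK phosphorylates fructose-6-phosphate with ATP; series mostly up to about 51 µM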
Outline: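 Reaction: 0.1 M triethanolamine pH 8.0, 5 mM MgCl2, F6P 0.5 mM, ATP 0.1 mM, PFK 1.25 nM, 45 min RT. Read-out: ADP-Glo luminescence. Analysis: concentration-response fits, classed by r2 and efficacy.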

Sequence of M-phase phosphoprotein 8 (Homo sapiens) (Q99549 whole entry, looked up): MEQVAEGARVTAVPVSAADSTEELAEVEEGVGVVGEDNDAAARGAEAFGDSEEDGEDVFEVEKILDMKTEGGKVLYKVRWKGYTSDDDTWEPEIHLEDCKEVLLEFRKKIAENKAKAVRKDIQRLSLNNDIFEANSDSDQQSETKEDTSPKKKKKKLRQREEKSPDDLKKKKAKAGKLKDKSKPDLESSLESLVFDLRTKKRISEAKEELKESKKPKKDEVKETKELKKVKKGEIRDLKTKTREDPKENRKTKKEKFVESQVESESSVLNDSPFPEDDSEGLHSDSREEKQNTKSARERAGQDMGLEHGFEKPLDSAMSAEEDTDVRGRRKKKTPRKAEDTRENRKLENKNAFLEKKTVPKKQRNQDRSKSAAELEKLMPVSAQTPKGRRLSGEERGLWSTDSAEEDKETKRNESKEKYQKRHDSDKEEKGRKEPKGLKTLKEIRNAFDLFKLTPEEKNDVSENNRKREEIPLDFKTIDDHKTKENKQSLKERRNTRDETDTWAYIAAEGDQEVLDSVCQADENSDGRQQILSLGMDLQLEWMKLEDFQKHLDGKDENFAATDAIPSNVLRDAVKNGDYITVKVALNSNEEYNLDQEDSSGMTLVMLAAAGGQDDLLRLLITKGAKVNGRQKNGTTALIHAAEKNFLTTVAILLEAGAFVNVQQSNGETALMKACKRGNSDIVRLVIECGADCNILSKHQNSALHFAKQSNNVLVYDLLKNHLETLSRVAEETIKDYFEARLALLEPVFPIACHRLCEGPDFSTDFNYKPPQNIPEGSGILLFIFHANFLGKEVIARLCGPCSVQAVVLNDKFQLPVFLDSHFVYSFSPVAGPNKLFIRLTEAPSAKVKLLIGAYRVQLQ
Sequence of ATP-dependent 6-phosphofructokinase (Trypanosoma brucei brucei) (O15648 whole entry, looked up): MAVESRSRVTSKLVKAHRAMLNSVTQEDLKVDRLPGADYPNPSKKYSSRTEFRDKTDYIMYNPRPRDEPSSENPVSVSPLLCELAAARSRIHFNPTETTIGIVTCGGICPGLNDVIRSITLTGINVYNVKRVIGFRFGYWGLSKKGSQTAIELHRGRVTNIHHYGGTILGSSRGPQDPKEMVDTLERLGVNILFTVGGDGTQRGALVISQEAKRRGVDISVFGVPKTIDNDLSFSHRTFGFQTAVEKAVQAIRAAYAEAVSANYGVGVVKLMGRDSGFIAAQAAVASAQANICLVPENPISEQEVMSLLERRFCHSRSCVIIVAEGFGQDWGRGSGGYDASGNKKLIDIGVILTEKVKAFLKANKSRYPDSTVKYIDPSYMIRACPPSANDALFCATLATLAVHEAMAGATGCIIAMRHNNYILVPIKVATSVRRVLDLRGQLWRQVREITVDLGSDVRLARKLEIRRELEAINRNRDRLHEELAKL
Sequence of Thioredoxin reductase 1, cytoplasmic (Rattus norvegicus) (O89049 whole entry, looked up): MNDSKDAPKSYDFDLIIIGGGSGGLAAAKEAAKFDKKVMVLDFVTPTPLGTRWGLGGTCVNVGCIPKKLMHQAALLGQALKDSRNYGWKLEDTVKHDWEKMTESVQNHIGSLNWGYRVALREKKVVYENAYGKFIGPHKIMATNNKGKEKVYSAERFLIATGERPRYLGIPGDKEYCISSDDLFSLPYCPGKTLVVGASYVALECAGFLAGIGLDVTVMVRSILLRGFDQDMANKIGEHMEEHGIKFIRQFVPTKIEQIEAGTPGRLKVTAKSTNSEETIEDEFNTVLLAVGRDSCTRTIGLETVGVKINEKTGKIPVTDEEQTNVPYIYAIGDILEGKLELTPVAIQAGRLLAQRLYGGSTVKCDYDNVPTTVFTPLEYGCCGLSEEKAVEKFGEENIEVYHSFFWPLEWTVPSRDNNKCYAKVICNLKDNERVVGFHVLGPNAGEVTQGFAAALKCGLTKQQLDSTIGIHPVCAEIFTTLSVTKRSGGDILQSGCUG
Sequence of Thyrotropin receptor (Homo sapiens) (P16473 whole entry, looked up): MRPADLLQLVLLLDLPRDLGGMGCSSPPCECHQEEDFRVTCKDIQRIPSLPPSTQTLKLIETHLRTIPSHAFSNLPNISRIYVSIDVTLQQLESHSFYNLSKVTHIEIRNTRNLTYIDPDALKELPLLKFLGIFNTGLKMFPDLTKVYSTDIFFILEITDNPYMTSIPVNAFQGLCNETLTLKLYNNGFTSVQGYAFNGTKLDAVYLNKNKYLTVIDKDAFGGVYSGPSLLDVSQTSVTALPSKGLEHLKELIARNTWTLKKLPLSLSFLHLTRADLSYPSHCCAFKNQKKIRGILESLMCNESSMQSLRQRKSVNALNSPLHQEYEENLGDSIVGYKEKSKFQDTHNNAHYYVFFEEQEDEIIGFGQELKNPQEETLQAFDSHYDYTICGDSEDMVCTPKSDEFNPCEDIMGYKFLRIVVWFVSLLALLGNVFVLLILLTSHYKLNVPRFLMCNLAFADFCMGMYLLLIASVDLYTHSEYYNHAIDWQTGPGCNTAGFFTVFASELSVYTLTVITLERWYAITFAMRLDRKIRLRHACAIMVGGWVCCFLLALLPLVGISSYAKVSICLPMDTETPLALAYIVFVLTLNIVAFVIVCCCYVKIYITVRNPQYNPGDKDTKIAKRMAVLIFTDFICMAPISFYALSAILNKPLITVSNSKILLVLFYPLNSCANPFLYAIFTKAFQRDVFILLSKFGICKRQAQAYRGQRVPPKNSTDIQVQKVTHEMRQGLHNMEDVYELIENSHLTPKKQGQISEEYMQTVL
Sequence of Thyrotropin-releasing hormone receptor (Homo sapiens) (P34981 whole entry, looked up): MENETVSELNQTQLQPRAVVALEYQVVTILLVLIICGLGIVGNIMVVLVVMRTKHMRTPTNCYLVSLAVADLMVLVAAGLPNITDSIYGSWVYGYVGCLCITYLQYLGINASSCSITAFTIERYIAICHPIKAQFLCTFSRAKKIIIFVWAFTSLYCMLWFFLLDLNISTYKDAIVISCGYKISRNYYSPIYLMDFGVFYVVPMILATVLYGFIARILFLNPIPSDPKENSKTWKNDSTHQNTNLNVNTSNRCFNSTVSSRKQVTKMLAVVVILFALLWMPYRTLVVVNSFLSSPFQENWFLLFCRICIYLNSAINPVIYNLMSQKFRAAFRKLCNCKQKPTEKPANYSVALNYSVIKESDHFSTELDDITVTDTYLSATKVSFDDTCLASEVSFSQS
Sequence of Methanococcus maripaludis chaperonin (MmCpn) (Q6LX38 1-543): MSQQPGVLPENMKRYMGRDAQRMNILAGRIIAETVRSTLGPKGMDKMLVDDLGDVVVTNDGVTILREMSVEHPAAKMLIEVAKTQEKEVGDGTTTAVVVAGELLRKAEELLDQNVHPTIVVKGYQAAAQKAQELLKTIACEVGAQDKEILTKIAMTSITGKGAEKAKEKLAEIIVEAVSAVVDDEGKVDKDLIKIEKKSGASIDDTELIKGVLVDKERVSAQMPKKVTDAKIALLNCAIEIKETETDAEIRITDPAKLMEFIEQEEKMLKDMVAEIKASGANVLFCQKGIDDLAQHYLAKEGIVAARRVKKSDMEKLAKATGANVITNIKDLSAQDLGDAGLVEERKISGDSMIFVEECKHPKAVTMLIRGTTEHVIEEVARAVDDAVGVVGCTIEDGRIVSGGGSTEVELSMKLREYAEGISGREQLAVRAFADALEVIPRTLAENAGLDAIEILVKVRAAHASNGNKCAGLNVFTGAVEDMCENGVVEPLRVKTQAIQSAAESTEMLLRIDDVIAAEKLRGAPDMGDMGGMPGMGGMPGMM
Sequence of Flap endonuclease 1 (Homo sapiens) (P39748 whole entry, looked up): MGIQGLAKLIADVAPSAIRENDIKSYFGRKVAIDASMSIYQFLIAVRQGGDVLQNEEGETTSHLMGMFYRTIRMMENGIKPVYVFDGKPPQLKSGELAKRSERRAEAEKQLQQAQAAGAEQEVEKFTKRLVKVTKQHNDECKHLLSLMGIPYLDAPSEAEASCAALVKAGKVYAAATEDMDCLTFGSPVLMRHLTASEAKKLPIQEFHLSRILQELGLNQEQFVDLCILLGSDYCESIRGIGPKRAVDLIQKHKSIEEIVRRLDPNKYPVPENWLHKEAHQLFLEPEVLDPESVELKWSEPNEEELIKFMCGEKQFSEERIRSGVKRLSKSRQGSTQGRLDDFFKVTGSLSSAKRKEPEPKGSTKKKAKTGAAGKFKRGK
Sequence of D(1A) dopamine receptor (Homo sapiens) (P21728 whole entry, looked up): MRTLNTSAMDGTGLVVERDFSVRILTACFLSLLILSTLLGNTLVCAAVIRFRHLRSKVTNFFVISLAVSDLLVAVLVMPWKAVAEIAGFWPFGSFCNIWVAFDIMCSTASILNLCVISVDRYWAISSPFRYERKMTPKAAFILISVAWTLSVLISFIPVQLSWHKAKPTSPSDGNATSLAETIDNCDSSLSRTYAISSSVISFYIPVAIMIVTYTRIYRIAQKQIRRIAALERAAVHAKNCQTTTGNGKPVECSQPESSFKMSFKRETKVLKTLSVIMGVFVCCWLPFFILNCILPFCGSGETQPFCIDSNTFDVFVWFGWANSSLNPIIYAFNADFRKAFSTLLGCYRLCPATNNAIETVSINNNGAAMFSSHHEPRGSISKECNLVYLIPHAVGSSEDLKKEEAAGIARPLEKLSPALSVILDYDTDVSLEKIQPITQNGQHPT
Sequence of Beta-2 adrenergic receptor (Homo sapiens) (P07550 whole entry, looked up): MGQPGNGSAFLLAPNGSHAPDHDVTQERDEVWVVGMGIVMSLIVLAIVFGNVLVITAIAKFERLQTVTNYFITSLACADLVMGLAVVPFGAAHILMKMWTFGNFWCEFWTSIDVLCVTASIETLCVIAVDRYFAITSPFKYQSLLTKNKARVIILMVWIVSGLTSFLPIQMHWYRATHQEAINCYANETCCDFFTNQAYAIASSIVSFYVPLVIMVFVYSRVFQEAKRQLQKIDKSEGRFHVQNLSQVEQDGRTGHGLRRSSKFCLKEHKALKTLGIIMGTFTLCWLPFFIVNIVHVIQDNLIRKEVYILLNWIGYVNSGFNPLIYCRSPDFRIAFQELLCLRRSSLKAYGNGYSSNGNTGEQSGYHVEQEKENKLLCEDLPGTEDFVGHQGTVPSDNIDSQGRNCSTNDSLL
Sequence of Chromobox protein homolog 1 (Homo sapiens) (P83916 whole entry, looked up): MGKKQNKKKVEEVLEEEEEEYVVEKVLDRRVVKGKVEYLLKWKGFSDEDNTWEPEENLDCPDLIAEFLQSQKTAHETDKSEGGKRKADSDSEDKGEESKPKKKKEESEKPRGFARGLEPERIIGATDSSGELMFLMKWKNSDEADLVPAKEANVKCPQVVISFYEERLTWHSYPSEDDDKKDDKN

O=C1NCN(c2ccccc2)C12CCN(CC1COc3ccccc3O1)CC2 (configuration not stated)
outcome [1]: inactive | Potency [2]: inactive | Potency [3]: inactive | Potency [4]: inactive | outcome [5]: inactive | Potency [6]: inactive | Potency [7]: inactive | Potency [8]: inactive | outcome [9]: inactive | outcome [10]: inactive | outcome [11]: inactive | Potency [12]: inactive | Potency [13]: inactive | Potency [14]: inactive | Potency [15]: inactive | activation [16]: 0.562% (inactive) | Potency [17]: inactive | viability change [17]: 1.49% | outcome [18]: inactive

CC(=O)[C@H]1CC[C@H]2[C@@H]3CC[C@H]4C[C@H](O)CC[C@]4(C)[C@H]3C(=O)C[C@]12C
outcome [1]: inactive | Potency [2]: inactive | Potency [3]: inactive | Potency [4]: inactive | outcome [5]: inactive | Potency [6]: inactive | Potency [7]: inactive | Potency [8]: inactive | Potency [19]: inactive | outcome [9]: inactive | outcome [10]: inactive | Potency [12]: inactive | Potency [13]: inactive | Potency [14]: inactive | outcome [20]: inactive | Potency [15]: inactive | activation [16]: 1.5% (inactive) | outcome [18]: inactive

CCCC(C)(COC(N)=O)COC(=O)NC(C)C (configuration not stated)
outcome [1]: inactive | Potency [3]: inactive | Potency [4]: inactive | outcome [5]: inactive | Potency [6]: inactive | Potency [7]: inactive | Potency [8]: inactive | Potency [19]: 0.006 µM (active) | outcome [9]: inactive | outcome [10]: inactive | outcome [11]: inactive | Potency [12]: inactive | Potency [13]: inactive | Potency [14]: inactive | Potency [15]: inactive | activation [16]: -0.188% (inactive) | Potency [17]: inactive | viability change [17]: 5.42% | outcome [18]: inactive

CC[C@@H](CO)NC(=O)[C@@H]1C=C2c3cccc4c3c(cn4C)C[C@H]2N(C)C1
outcome [1]: inactive | Potency [2]: inactive | outcome [5]: inactive | Potency [6]: 10.6 µM (active) | Potency [8]: inactive | outcome [9]: inactive | Potency [12]: inactive | Potency [13]: inactive | outcome [20]: inactive | Potency [15]: inactive | Potency [17]: inactive | viability change [17]: -1.92% | outcome [18]: inactive

Nc1ccncc1
outcome [1]: inactive | Potency [3]: inactive | Potency [4]: inactive | outcome [5]: inactive | Potency [6]: inactive | Potency [7]: inactive | Potency [8]: inactive | outcome [9]: inactive | outcome [10]: inactive | outcome [11]: inactive | Potency [12]: inactive | Potency [13]: inactive | Potency [14]: inactive | Potency [15]: inactive | activation [16]: 1.19% (inactive) | Potency [17]: inactive | viability change [17]: -2.07% | outcome [18]: inactive

NCC(O)c1ccc(O)cc1 (configuration not stated)
outcome [1]: inactive | Potency [3]: inactive | Potency [4]: inactive | outcome [5]: inactive | Potency [6]: inactive | Potency [7]: inactive | Potency [8]: inactive | Potency [19]: inactive | outcome [9]: inactive | outcome [10]: inactive | outcome [11]: inactive | Potency [12]: inactive | Potency [13]: inactive | Potency [14]: inactive | Potency [15]: inactive | activation [16]: 0.812% (inactive) | Potency [17]: inactive | viability change [17]: 0.943% | outcome [18]: inactive

O=c1[nH]c2ccccc2n1CCCN1CCC(n2c(=O)[nH]c3cc(Cl)ccc32)CC1
outcome [1]: inactive | Potency [3]: 1.17 µM (active) | Potency [4]: 10.4 µM (active) | outcome [5]: inactive | Potency [6]: inactive | Potency [8]: inactive | outcome [9]: inactive | outcome [10]: inactive | outcome [11]: inactive | Potency [12]: inactive | Potency [13]: inactive | outcome [20]: inactive | Potency [15]: inactive | Potency [17]: inactive | viability change [17]: -5.95% | outcome [18]: inactive

CCCN1CCC[C@@H]2Cc3nc(N)ncc3C[C@H]21
outcome [1]: inactive | Potency [2]: inactive | Potency [3]: inactive | Potency [4]: inactive | outcome [5]: inactive | Potency [6]: inactive | Potency [7]: inactive | Potency [8]: inactive | Potency [19]: inactive | outcome [9]: inactive | outcome [10]: inactive | outcome [11]: inactive | Potency [12]: inactive | Potency [13]: inactive | Potency [14]: inactive | Potency [15]: inactive | activation [16]: 0.562% (inactive) | Potency [17]: inactive | viability change [17]: 1.56% | outcome [18]: inactive

O=c1[nH]c2ccccc2n1C1CCN(CCCC(c2ccc(F)cc2)c2ccc(F)cc2)CC1
outcome [1]: inactive | Potency [2]: inactive | Potency [3]: 10.4 µM (active) | outcome [5]: inactive | Potency [6]: inactive | Potency [7]: inactive | Potency [8]: 22.4 µM (active) | Potency [19]: 35.5 µM (active) | outcome [9]: inactive | outcome [10]: inactive | outcome [11]: inactive | Potency [12]: inactive | Potency [13]: inactive | Potency [15]: inactive | outcome [18]: inactive
